From PubChem BioAssay (NCI)
Compounds without any hit were thinned out: in the full panel of roughly 83,000, 20% have a hit.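 Testing used 96-well plates and a 48-hour single-concentration exposure. Example: -40 means 40% of the starting cells died.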 Activity calls are given as the source filed them. Rule for the calls: active = growth percent below 10; inactive = the rest.

Columns and labels:
Assay in all cases: NCI-60 one-dose screen, 48 h (100 = growth as untreated, 0 = no growth, -100 = all killed)
Conditions in all cases: 10 µM unless noted
NCI-H23 lung = test system: NCI-H23 lung
NCI-H226 lung = test system: NCI-H226 lung
NCI-H322M lung = test system: NCI-H322M lung
HOP-62 NSCLC = test system: HOP-62 NSCLC
NCI-H460 lung = test system: NCI-H460 lung
NCI-H522 lung = test system: NCI-H522 lung
A549/ATCC NSCLC = test system: A549/ATCC NSCLC
786-0 renal = test system: 786-0 renal
DU-145 prostate = test system: DU-145 prostate
K-562 leukemia = test system: K-562 leukemia
MALME-3M melanoma = test system: MALME-3M melanoma
MDA-MB-231 breast = test system: MDA-MB-231 breast
RXF 393 renal = test system: RXF 393 renal
SF-268 CNS = test system: SF-268 CNS
SF-539 CNS = test system: SF-539 CNS
UACC-257 melanoma = test system: UACC-257 melanoma
M14 melanoma = test system: M14 melanoma
HCT-15 colon = test system: HCT-15 colon
SF-295 CNS = test system: SF-295 CNS

Measured: growth

COc1cc(OC)c2cc(C(=O)O)c(=O)oc2c1
inactive: NCI-H23 lung 96.8% | NCI-H226 lung 96.8% | NCI-H322M lung 79.8% | HOP-62 NSCLC 103% | NCI-H460 lung 95.3% | NCI-H522 lung 97.3% | A549/ATCC NSCLC 123% | 786-0 renal 83.9% | DU-145 prostate 129% | K-562 leukemia 95.1% | MALME-3M melanoma 113% | MDA-MB-231 breast 94.3% | RXF 393 renal 105% | SF-268 CNS 110% | SF-539 CNS 102% | UACC-257 melanoma 76% | M14 melanoma 103% | HCT-15 colon 106%

COc1ccc(Nc2ccnc(NCCCNc3ccnc4cc(Cl)ccc34)n2)cc1
inactive: NCI-H23 lung 58.1% | NCI-H226 lung 69.6% | HOP-62 NSCLC 46.9% | DU-145 prostate 22.4%
active: NCI-H322M lung 3.32% | NCI-H460 lung -56.5% | NCI-H522 lung -55% | A549/ATCC NSCLC -14.5% | 786-0 renal -97.7% | K-562 leukemia -19.2% | MALME-3M melanoma -81.5% | MDA-MB-231 breast -73.4% | RXF 393 renal -90% | SF-268 CNS -28.6% | SF-295 CNS -82.2% | SF-539 CNS -100% | M14 melanoma -91.9% | HCT-15 colon -54.6%

COc1ccc(C2=NNC(c3cc(Cc4ccc(O)c(C5CC(c6ccc(OC)cc6)=NN5)c4)ccc3O)C2)cc1 (stereo not given)
inactive: NCI-H23 lung 35.9% | NCI-H226 lung 82.6% | NCI-H322M lung 32.1% | HOP-62 NSCLC 60% | NCI-H460 lung 27.5% | A549/ATCC NSCLC 35.2% | 786-0 renal 56.1% | DU-145 prostate 69.3% | MALME-3M melanoma 78.9% | MDA-MB-231 breast 58.3% | RXF 393 renal 72.6% | SF-268 CNS 44% | SF-539 CNS 57.2% | UACC-257 melanoma 70.6% | M14 melanoma 59.3% | HCT-15 colon 43.3%
active: NCI-H522 lung -7.59% | SF-295 CNS 6.47%

Oc1ccc(Cc2ccc(O)c(C3CC(c4ccc(Cl)cc4)=NN3)c2)cc1C1CC(c2ccc(Cl)cc2)=NN1 (stereo not given)
active: NCI-H322M lung 7.95% | NCI-H460 lung 4.56% | NCI-H522 lung -6.56% | SF-295 CNS -26.9%
inactive: NCI-H23 lung 17.4% | NCI-H226 lung 53.6% | HOP-62 NSCLC 31.6% | A549/ATCC NSCLC 14.7% | 786-0 renal 18.2% | DU-145 prostate 32.6% | MALME-3M melanoma 29.7% | MDA-MB-231 breast 12.7% | RXF 393 renal 66.5% | SF-268 CNS 29.8% | SF-539 CNS 40.7% | UACC-257 melanoma 23.7% | M14 melanoma 24.5% | HCT-15 colon 17.2%

CNc1ccc(CSc2ccc(Cl)cc2)cc1
inactive: NCI-H23 lung 108% | NCI-H226 lung 84.6% | NCI-H322M lung 123% | HOP-62 NSCLC 87.4% | NCI-H460 lung 105% | NCI-H522 lung 75.6% | A549/ATCC NSCLC 93.6% | 786-0 renal 71% | DU-145 prostate 127% | K-562 leukemia 82% | MDA-MB-231 breast 103% | RXF 393 renal 111% | SF-268 CNS 96.3% | SF-539 CNS 98.2% | UACC-257 melanoma 97.4% | M14 melanoma 103% | HCT-15 colon 94.8%

COc1ccc(-c2cc(C(=O)Nc3nc4cc(C)c(C)cc4s3)nc3cc(-c4ccccc4)nn23)cc1OC
inactive: NCI-H23 lung 96% | NCI-H226 lung 113% | NCI-H322M lung 119% | HOP-62 NSCLC 100% | NCI-H460 lung 112% | NCI-H522 lung 89% | A549/ATCC NSCLC 94.5% | 786-0 renal 112% | DU-145 prostate 121% | K-562 leukemia 110% | MALME-3M melanoma 101% | MDA-MB-231 breast 107% | RXF 393 renal 112% | SF-295 CNS 112% | SF-539 CNS 98.7% | UACC-257 melanoma 93% | M14 melanoma 103% | HCT-15 colon 111%

C/C(=N/N=C(N)N)c1ccc(N)cc1
inactive: NCI-H23 lung 100% | NCI-H226 lung 102% | NCI-H322M lung 79.2% | HOP-62 NSCLC 91.5% | NCI-H460 lung 106% | NCI-H522 lung 91.5% | A549/ATCC NSCLC 103% | 786-0 renal 96% | DU-145 prostate 107% | K-562 leukemia 94.6% | MALME-3M melanoma 115% | MDA-MB-231 breast 104% | RXF 393 renal 98.5% | SF-268 CNS 114% | SF-539 CNS 96.3% | UACC-257 melanoma 150% | M14 melanoma 95.9% | HCT-15 colon 115%

Cc1c(C(N)=O)sc2nc(SCC(=O)Nc3ccc(Cl)cc3)n(-c3ccccc3)c(=O)c12
inactive: NCI-H23 lung 106% | NCI-H226 lung 108% | NCI-H322M lung 105% | HOP-62 NSCLC 109% | NCI-H460 lung 106% | NCI-H522 lung 89.2% | A549/ATCC NSCLC 116% | 786-0 renal 104% | DU-145 prostate 120% | K-562 leukemia 84.2% | MALME-3M melanoma 159% | MDA-MB-231 breast 93.1% | RXF 393 renal 95.8% | SF-268 CNS 101% | SF-539 CNS 110% | UACC-257 melanoma 104% | M14 melanoma 104% | HCT-15 colon 121%

O=C1OC(c2ccc(-c3ccccc3)cc2)=C/C1=C/c1cccs1
inactive: NCI-H23 lung 88.6% | NCI-H226 lung 63.6% | NCI-H322M lung 99.7% | HOP-62 NSCLC 101% | NCI-H460 lung 105% | NCI-H522 lung 63% | A549/ATCC NSCLC 83.6% | 786-0 renal 90.3% | DU-145 prostate 103% | K-562 leukemia 87.8% | MALME-3M melanoma 98.2% | MDA-MB-231 breast 75.3% | RXF 393 renal 84.6% | SF-268 CNS 88.5% | SF-295 CNS 95.8% | SF-539 CNS 106% | UACC-257 melanoma 106% | M14 melanoma 90.3% | HCT-15 colon 98.1%

Nc1nc(SCc2ccccc2Cl)c(-c2ccccc2)c(SCc2ccccc2Cl)n1
inactive: NCI-H23 lung 83.2% | NCI-H226 lung 105% | NCI-H322M lung 107% | HOP-62 NSCLC 87.9% | NCI-H460 lung 85.6% | NCI-H522 lung 79.3% | A549/ATCC NSCLC 79.3% | 786-0 renal 104% | DU-145 prostate 98.2% | K-562 leukemia 85.3% | MALME-3M melanoma 110% | MDA-MB-231 breast 109% | RXF 393 renal 115% | SF-268 CNS 105% | SF-539 CNS 114% | UACC-257 melanoma 92.4% | M14 melanoma 95.3% | HCT-15 colon 81.3%

NCCCc1nnc(CCC(=O)c2nc3ccccc3[nH]2)o1
inactive: NCI-H23 lung 98.3% | NCI-H226 lung 108% | NCI-H322M lung 97.3% | HOP-62 NSCLC 112% | NCI-H460 lung 115% | NCI-H522 lung 103% | A549/ATCC NSCLC 106% | 786-0 renal 103% | DU-145 prostate 115% | K-562 leukemia 98.5% | MALME-3M melanoma 82.2% | MDA-MB-231 breast 89.8% | RXF 393 renal 116% | SF-268 CNS 115% | SF-295 CNS 98.4% | SF-539 CNS 101% | UACC-257 melanoma 113% | M14 melanoma 109% | HCT-15 colon 90%

C/C(=N/N=C(N)N)c1ccc(Cl)cc1
inactive: NCI-H23 lung 95.1% | NCI-H226 lung 96% | NCI-H322M lung 90.2% | HOP-62 NSCLC 98.8% | NCI-H460 lung 102% | NCI-H522 lung 89% | A549/ATCC NSCLC 106% | 786-0 renal 89.6% | DU-145 prostate 106% | K-562 leukemia 67.8% | MALME-3M melanoma 143% | MDA-MB-231 breast 84% | RXF 393 renal 90.5% | SF-268 CNS 101% | SF-539 CNS 100% | UACC-257 melanoma 77.1% | M14 melanoma 86.9% | HCT-15 colon 102%

COc1cc2c(c(OC)c1OC)-c1ccc(NN(C(=O)c3ccccc3)C(=O)c3ccccc3)c(=O)cc1[C@@H](NC(C)=O)CC2 (tested in a mixture with another compound)
inactive: NCI-H23 lung 26.9% | NCI-H226 lung 73.3% | NCI-H322M lung 17.8% | HOP-62 NSCLC 46% | NCI-H460 lung 17.9% | A549/ATCC NSCLC 56.6% | 786-0 renal 31.4% | MALME-3M melanoma 39.4% | MDA-MB-231 breast 51.2% | RXF 393 renal 38.5% | SF-268 CNS 48.9% | SF-539 CNS 15.4% | UACC-257 melanoma 58.4%
active: NCI-H522 lung -8.35% | DU-145 prostate 3.42% | SF-295 CNS -30.7% | M14 melanoma 4.01%

O=C(C(=O)N1CCOCC1)c1ccc(OC2OC(CO)C(O)C(O)C2O)cc1 (stereo not given)
inactive: NCI-H23 lung 106% | NCI-H226 lung 107% | NCI-H322M lung 115% | HOP-62 NSCLC 107% | NCI-H460 lung 110% | NCI-H522 lung 79.9% | A549/ATCC NSCLC 107% | 786-0 renal 103% | DU-145 prostate 125% | MALME-3M melanoma 129% | MDA-MB-231 breast 107% | RXF 393 renal 112% | SF-268 CNS 115% | SF-295 CNS 115% | SF-539 CNS 96.3% | UACC-257 melanoma 96.5% | M14 melanoma 102% | HCT-15 colon 104%

CCn1c2ccccc2c2ccc(C(C)=O)cc21
inactive: NCI-H23 lung 101% | NCI-H226 lung 91.8% | NCI-H322M lung 126% | HOP-62 NSCLC 103% | NCI-H460 lung 108% | NCI-H522 lung 96.6% | A549/ATCC NSCLC 103% | 786-0 renal 102% | DU-145 prostate 93.5% | MALME-3M melanoma 113% | MDA-MB-231 breast 114% | RXF 393 renal 105% | SF-268 CNS 90.8% | SF-295 CNS 116% | SF-539 CNS 96.5% | UACC-257 melanoma 108% | M14 melanoma 105% | HCT-15 colon 107%

COc1cc(C2NC(c3ccc(Cl)cc3)C(C)/C(=N/NC(N)=S)C2C)cc(OC)c1OC (stereo not given)
inactive: NCI-H23 lung 92.6% | NCI-H226 lung 85.9% | NCI-H322M lung 97.7% | HOP-62 NSCLC 99% | NCI-H460 lung 100% | NCI-H522 lung 65.6% | A549/ATCC NSCLC 94.9% | 786-0 renal 91.1% | DU-145 prostate 117% | MALME-3M melanoma 73% | MDA-MB-231 breast 101% | RXF 393 renal 85.9% | SF-268 CNS 101% | SF-295 CNS 117% | SF-539 CNS 88.8% | UACC-257 melanoma 103% | M14 melanoma 92.7%

COc1cc(/C=C/c2nnc(-c3cc(-c4ccccc4)n[nH]3)o2)cc(OC)c1OC
inactive: NCI-H23 lung 92.6% | NCI-H226 lung 100% | NCI-H322M lung 106% | HOP-62 NSCLC 102% | NCI-H460 lung 107% | NCI-H522 lung 85.4% | A549/ATCC NSCLC 97.5% | 786-0 renal 118% | DU-145 prostate 108% | K-562 leukemia 98.2% | MALME-3M melanoma 98.3% | MDA-MB-231 breast 111% | RXF 393 renal 111% | SF-295 CNS 105% | SF-539 CNS 92.6% | UACC-257 melanoma 105% | M14 melanoma 127% | HCT-15 colon 102%
